Experimental data taken from PMC4336329 (PLoS ONE, 2015).
In all, about 310,000 compounds went through this assay and about 14,000 (4.5%) showed an effect of 50% or more. Effects have a minus sign here. The list comes from a sample in which strong results are over-represented; it also holds similar structures and randomly drawn compounds.

Biological target: human ether-à-go-go-related gene (hERG) potassium channel (human, UniProt Q12809)
Test: primary screen, population patch clamp on CHO cells stably expressing hERG; higher = less effect of the substance
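Also: peak tail current of the secondary pulse compared with the same well before compound.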

Sequence of human ether-à-go-go-related gene (hERG) potassium channel (Q12809 whole entry, looked up): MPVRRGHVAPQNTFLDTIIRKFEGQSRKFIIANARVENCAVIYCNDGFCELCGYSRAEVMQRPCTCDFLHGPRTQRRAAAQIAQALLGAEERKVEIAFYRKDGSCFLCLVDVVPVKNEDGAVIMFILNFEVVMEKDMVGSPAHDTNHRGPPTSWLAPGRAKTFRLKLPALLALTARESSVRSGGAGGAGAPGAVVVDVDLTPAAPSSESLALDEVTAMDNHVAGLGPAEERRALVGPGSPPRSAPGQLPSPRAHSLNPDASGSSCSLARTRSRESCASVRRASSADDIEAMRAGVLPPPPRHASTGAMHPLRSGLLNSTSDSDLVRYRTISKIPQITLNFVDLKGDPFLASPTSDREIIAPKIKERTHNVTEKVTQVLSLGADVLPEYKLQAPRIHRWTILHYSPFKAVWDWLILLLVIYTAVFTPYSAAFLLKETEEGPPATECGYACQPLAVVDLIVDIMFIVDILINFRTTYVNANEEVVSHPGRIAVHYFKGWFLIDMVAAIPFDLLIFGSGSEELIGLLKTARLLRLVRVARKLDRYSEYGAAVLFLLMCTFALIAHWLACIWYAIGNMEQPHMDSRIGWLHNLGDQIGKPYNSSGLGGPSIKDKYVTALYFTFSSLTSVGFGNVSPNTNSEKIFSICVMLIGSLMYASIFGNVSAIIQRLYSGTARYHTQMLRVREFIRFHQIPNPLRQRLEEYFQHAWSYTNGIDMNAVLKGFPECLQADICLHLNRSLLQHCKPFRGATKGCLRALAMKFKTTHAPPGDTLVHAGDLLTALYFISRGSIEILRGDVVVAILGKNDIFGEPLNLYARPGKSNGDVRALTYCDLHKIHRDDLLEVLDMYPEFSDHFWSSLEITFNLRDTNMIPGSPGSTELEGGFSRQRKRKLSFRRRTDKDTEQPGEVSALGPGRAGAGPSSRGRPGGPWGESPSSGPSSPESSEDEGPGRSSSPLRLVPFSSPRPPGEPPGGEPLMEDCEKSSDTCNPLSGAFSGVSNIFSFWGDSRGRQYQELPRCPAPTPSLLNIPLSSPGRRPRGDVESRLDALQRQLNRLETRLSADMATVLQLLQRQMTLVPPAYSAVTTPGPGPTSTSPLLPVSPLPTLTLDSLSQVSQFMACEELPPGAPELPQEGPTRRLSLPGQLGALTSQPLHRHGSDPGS

| Compound | hERG current change (%, negative = inhibition) at 10uM [%] |
| --- | --- |
| N#CC(C#N)=Cc1c[nH]c(=O)c(C#N)c1Nc1ccccc1 | 16.1 |
| COc1ccc(-c2cc(C)nc(SCC(=O)c3cccc([N+](=O)[O-])c3)n2)cc1 | 0.439 |
| O=C(O)c1cccc(Nc2c3ccccc3nc3ccccc23)c1 | 19.7 |
| COc1ccc(N(C(=O)c2snc(C(N)=O)c2N)C(C(=O)NC2CCCC2)c2cccs2)cc1OC (stereo not shown) | -1.74 |
| Cc1ccc(C)c(S(=O)(=O)NNC(=O)Nc2ccccc2Cl)c1 | 5.51 |
| CCCN(CCC(=O)Nc1cc(OC)cc(OC)c1)CC1CC1.Cl | -12.1 |
| O=C(Nc1ccccc1)Nc1ccc2c(c1)CCC2 | 29.8 |
| Cc1c(NC(=O)c2cc3nc(-c4ccc(Br)cc4)cc(C(F)(F)F)n3n2)c(=O)n(-c2ccccc2)n1C | -33.9 |
| CCOC(=O)c1cc(-c2ccccc2)n(CCC(=O)N2CCN(c3ccc(OC)cc3)CC2)c1C | -25.5 |
| O=C(CN(Cc1ccco1)C(=O)Cn1nnc(-c2cccs2)n1)NCc1ccccc1 | -51.7 |
| Cc1ccc(N2CC(NC(=O)C(=O)c3c(C)[nH]c4ccccc34)CC2=O)cc1 (stereo not shown) | -47.8 |
| Cc1ccc(S(=O)(=O)N2CCC(C)CC2)c([N+](=O)[O-])c1 | -12.9 |
| Cc1cc(C)n(S(=O)(=O)c2cccc([N+](=O)[O-])c2)n1 | 3.73 |
| CC(=O)c1c(C)[nH]c(C(=O)CSc2nnc(-c3cccs3)n2Cc2ccccc2)c1C | -25.6 |
| COc1ccc(CC(=O)N2CCC(n3nccc3NC(=O)C3CC3)CC2)cc1 | 13.7 |
| FC(F)(F)c1nnc2c(Sc3ccccc3)nc3ccc(Cl)cc3n12 | 12.2 |
| Cc1ccc(-n2c(N)c(C(=O)NCc3cccnc3)sc2=S)cc1 | 23.5 |
| O=C(c1ccc(CS(=O)Cc2ccccc2Cl)o1)N1CCN(c2cccc(Cl)c2)CC1 (stereo not shown) | -41.8 |
| COc1cccc(-n2c(SCC(=O)Nc3nccs3)nnc2-c2ccoc2C)c1 | -76.8 |
| Cc1cc(C)cc(OCC(=O)N/N=C/c2ccco2)c1 | 37.4 |
| Cn1c(N2CCOCC2)c(/C=N/O)c2ccccc21 | 7.51 |
| CCCCn1c(SCC(=O)NC2CCS(=O)(=O)C2)nnc1-c1ccc(OC)cc1 (stereo not shown) | -4.68 |
| O=C(NCc1cccc(Cl)c1)c1ccc(CS(=O)Cc2ccc(Cl)cc2)o1 (stereo not shown) | -62.1 |
| Cc1ccc(C(=O)NC(C(=O)Nc2ccccc2)c2ccccc2)cc1 (stereo not shown) | 19.7 |
| CCCCNC(=O)c1sc2nc(C)cc(COC)c2c1-n1cccc1 | -10.7 |
| COc1cc(CN2CCC(CO)(CCOc3ccccc3)CC2)cc(OC)c1 | -67.3 |

| Compound | hERG current change (%, negative = inhibition) at 10uM [%] |
| --- | --- |
| COc1ccc(CC(=O)Nc2ccc(N3CCOCC3)cc2)cc1S(=O)(=O)N1CCOCC1 | 0.936 |
| CC(=O)c1ccc(-n2cc(-c3ccc(C(C)(C)C)cc3)[n+]3c2SCCC3)cc1.[Br-] | -30.1 |
| O=[N+]([O-])c1ccc(NC(=S)N/C(=N/CS(=O)(=O)c2ccccc2)c2ccccc2)cc1 | -25.1 |
| Cc1ccccc1C(=O)OC1OC(=O)C(Cl)=C1Nc1ccc(C(=O)O)cc1 (stereo not shown) | 24.4 |
| CC(C)c1cccc(C(C)C)c1NC(=S)Nc1cccc(Cl)c1 | 5.01 |
| CC(=O)Nc1ccc2nc(CN3CCC(CO)(CCc4ccccc4)CC3)ccc2c1 | -68.2 |
| C[C@@]12CCC=C[C@H]1[C@H](c1ccc(C(F)(F)F)cc1)N(Cc1ccccc1)C2=O | 12.2 |
| CSc1ccccc1NC(=O)CN(C)S(=O)(=O)c1ccc(F)cc1 | -35.2 |
| CCN(CC)CCn1c2c(c(SCC(=O)Nc3cc(OC)cc(OC)c3)nc1=O)CCC2 | -70.1 |
| CN(C)CCN(C(=O)c1ccc2ccccc2c1)c1nc2c(F)cc(F)cc2s1.Cl | 3.41 |
| Cc1cc(C)c2[nH]c(C(=O)N3CCC(n4nccc4NC(=O)C4CC4)CC3)c(C)c2c1 | -44.6 |
| CN1CC(C(=O)c2ccc([N+](=O)[O-])cc2)C(c2ccc(Cl)cc2)C1 (stereo not shown) | -75.6 |
| CC(=O)N1N=C(c2cccc([N+](=O)[O-])c2)OC1c1ccccc1Cl (stereo not shown) | -25.8 |
| CC(=O)c1ccc(N2CCN(C(=O)Nc3ccc(C(C)C)cc3)CC2)cc1 | -63.7 |
| Cc1ccccc1NC(=O)COc1ccc(Br)cc1CNCCCO.Cl | -15.6 |
| CCc1cc(CNC(=O)c2cccc(OC3CCN(S(C)(=O)=O)CC3)c2)on1 | -70.3 |
| COc1cccc(/C=C2\SC(=S)N(CCC(=O)NCCc3ccc(O)cc3)C2=O)c1 | 3.18 |
| COc1ccc(Nc2c(C)cccc2C)cc1 | 17.7 |
| Cc1ccc(C)c(N2CCN(c3ccncc3N)CC2)c1 | -47.8 |
| CC1CCN(S(=O)(=O)c2ccc3c(c2)N(CC(=O)NCCCN2CC(C)CC(C)C2)C(=O)CS3)CC1 (stereo not shown) | -66.2 |
| CNC(=O)c1c(NC(=O)CCS(=O)(=O)c2ccccc2)sc(C)c1C | 0.0126 |
| Nc1nc2c(c(=O)[nH]1)CN(Cc1ccccc1)CC2 | 7.8 |
| O=[N+]([O-])c1ccc(Cc2ccccn2)cc1 | -15.7 |
| O=C(Nc1ccc(N2CCOCC2)c(F)c1)c1cccs1 | 1.9 |
| CC1Sc2ccc(C(=O)NCc3cccc(C(F)(F)F)c3)cc2NC1=O (stereo not shown) | -4.86 |
| COC1=C(Nc2ccccc2OC)C(=O)c2ccccc2C1=O | 0.0125 |
